Source: PubChem BioAssay (several laboratories)
Rows were chosen to be rich in hits. Some 3.4% of all compounds tested hit in one or more screens of this group.
p47phox inh: p47phox (human) inhibition. P14598. p47phox/p22phox peptide binding, fluorescence polarization, 2 h. inhibition, % at 24.7 µM. 0.53% of 220,000 active. AID 1274
14-3-3 Bad inh: disrupts binding of bovine 14-3-3 zeta to phospho-Bad peptide; TR-FRET 14-3-3zeta/Dy647-pBad peptide displacement, 1 h; AID 781; inhibition, % at 21.7 µM; 0.71% of 220,000 active; P63103;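 active means inhibition above about 70%, limit read from the data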
Target sequence (P63103 whole entry, looked up): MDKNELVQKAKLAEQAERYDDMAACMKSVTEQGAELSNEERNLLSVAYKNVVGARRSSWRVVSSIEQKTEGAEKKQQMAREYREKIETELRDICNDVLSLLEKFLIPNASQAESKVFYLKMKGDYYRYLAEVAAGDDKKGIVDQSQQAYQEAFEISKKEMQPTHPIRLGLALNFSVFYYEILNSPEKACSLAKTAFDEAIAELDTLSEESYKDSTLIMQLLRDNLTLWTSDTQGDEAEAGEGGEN
Bim-Mcl-1: inhibitors of Bim-Mcl-1 interaction, human; Q07820; Bead-based flow cytometry, Bim peptide-Mcl-1 binding; inhibition, % at 10 µM; 0.1% of 190,000 active; AID 1009; in the data active means inhibition above about 40%
Target sequence (Q07820 whole entry, looked up): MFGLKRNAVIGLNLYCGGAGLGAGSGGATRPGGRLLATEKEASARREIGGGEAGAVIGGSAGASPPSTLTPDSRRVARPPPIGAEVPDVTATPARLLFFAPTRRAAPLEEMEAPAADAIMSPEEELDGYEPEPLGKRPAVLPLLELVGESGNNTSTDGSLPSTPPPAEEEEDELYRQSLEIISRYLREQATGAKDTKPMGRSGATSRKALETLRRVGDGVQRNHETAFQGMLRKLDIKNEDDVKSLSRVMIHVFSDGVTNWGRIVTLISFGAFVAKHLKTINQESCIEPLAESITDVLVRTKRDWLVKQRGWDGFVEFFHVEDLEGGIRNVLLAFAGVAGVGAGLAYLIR
Mcl1-Bid inh: Mcl-1/Bid interaction inhibition; Q07820; TR-FRET Mcl-1/Bid-Dy647 peptide binding, 1536-well; inhibition, % at 21.7 µM; 0.97% of 220,000 active;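 active means compounds that cut the binding signal by more than half at the single screening dose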;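 further: His-tagged Mcl-1 with europium anti-His antibody binding Bid BH3 peptide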
eIF4E-4G inh: eIF4E/eIF4G interaction inhibition in translation initiation | P63073+Q04637 | TR-FRET eIF4E-eIF4GI(517-606) binding, 2 h | inhibition, % at 21.7 µM | 0.37% of 220,000 active | AID 782
Mcl1 Noxa PPI: disrupts binding of human Mcl-1 to Noxa peptide; Q07820; TR-FRET Mcl-1/Noxa peptide binding, 2 h; inhibition, % at 21.7 µM; 1.5% of 220,000 active;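 active means compounds that cut the protein-peptide binding signal by more than 50% relative to plate controls in a single-dose test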;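 further: His-tagged Mcl-1 with rhodamine Noxa BH3 peptide and terbium anti-His antibody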
Hits are given with their value.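 How the source made its calls, unless noted: active means inhibition above about 30% (limit read from the data); inactive means the rest.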

Screening Cn1c2c(c(=O)n(C)c1=O)C(NC(=O)C(C)(C)C)(C(F)(F)F)C(=O)N2 (stereo not given) returned p47phox inh inactive, 14-3-3 Bad inh inactive, Bim-Mcl-1 inactive, Mcl1-Bid inh inactive, eIF4E-4G inh inactive and Mcl1 Noxa PPI inactive.
For CCOC(=O)c1c(C)oc2ccc(O)c(CN3CCCCC3)c12 the results were p47phox inh inactive, 14-3-3 Bad inh inactive, Bim-Mcl-1 inactive, Mcl1-Bid inh inactive, eIF4E-4G inh inactive and Mcl1 Noxa PPI inactive.
Screening Cc1cc(NC(=O)c2noc3c2CCc2ccccc2-3)no1 returned p47phox inh inactive, 14-3-3 Bad inh inactive, Bim-Mcl-1 inactive, Mcl1-Bid inh 67.4, eIF4E-4G inh inactive and Mcl1 Noxa PPI inactive.
N#Cc1cnn2ccn(C3OC(CO)C(O)C3O)c12 (stereo not given) was read as p47phox inh inactive, 14-3-3 Bad inh inactive, Mcl1-Bid inh inactive, eIF4E-4G inh inactive and Mcl1 Noxa PPI inactive.
Screening Cc1sc2nc3c(SC(C)C(=O)O)cc(C(=O)c4ccccc4O)cn3c(=O)c2c1C (stereo not given) returned p47phox inh inactive, 14-3-3 Bad inh inactive, Bim-Mcl-1 inactive, Mcl1-Bid inh inactive, eIF4E-4G inh inactive and Mcl1 Noxa PPI inactive.
`CC(C)(C)c1ccc(C(CC(=O)O)NC(=O)c2ccccc2F)cc1` (stereo not given) gave p47phox inh inactive, 14-3-3 Bad inh inactive, Bim-Mcl-1 inactive, Mcl1-Bid inh inactive, eIF4E-4G inh inactive and Mcl1 Noxa PPI inactive.
COc1cccc(C2CC(=O)C3=C(C2)Nc2ccccc2N(C(=O)CCC(=O)O)C3c2ccc(F)cc2)c1 (stereo not given) was read as p47phox inh inactive, 14-3-3 Bad inh inactive, Mcl1-Bid inh inactive, eIF4E-4G inh inactive and Mcl1 Noxa PPI inactive.
O=C(c1ccco1)N1CCN(Cc2cccnc2)CC1 was read as p47phox inh inactive, 14-3-3 Bad inh inactive, Bim-Mcl-1 inactive, Mcl1-Bid inh 50.8, eIF4E-4G inh inactive and Mcl1 Noxa PPI inactive.
Screening c1ccc(COc2ccc(OCCCn3cncn3)cc2)cc1 returned p47phox inh inactive, 14-3-3 Bad inh inactive, Bim-Mcl-1 inactive, Mcl1-Bid inh inactive, eIF4E-4G inh inactive and Mcl1 Noxa PPI inactive.
Screening COc1ccc(-c2nn(-c3ccccc3)cc2/C=N/Nc2ccc(S(N)(=O)=O)cc2[N+](=O)[O-])cc1OC returned p47phox inh inactive, 14-3-3 Bad inh inactive, Bim-Mcl-1 inactive, Mcl1-Bid inh inactive, eIF4E-4G inh inactive and Mcl1 Noxa PPI 51.
Screening O=c1c(OC2OC(CO)C(O)C(O)C2O)c(-c2ccc(O)c(O)c2)oc2cc(O)cc(O)c12 (stereo not given) returned p47phox inh inactive, 14-3-3 Bad inh inactive, Bim-Mcl-1 inactive, Mcl1-Bid inh inactive, eIF4E-4G inh inactive and Mcl1 Noxa PPI inactive.
CC(O)CNc1nc2ccccc2n1CC(=O)NCCc1ccc(Cl)cc1 (stereo not given) was read as p47phox inh inactive, 14-3-3 Bad inh inactive, Bim-Mcl-1 inactive, Mcl1-Bid inh inactive, eIF4E-4G inh 34 and Mcl1 Noxa PPI inactive.
Screening O=C(O)C1CCN(c2ccc(S(=O)(=O)N3CCOCC3)cc2[N+](=O)[O-])CC1 returned p47phox inh 68.8, 14-3-3 Bad inh 88.6, Bim-Mcl-1 inactive, Mcl1-Bid inh inactive, eIF4E-4G inh inactive and Mcl1 Noxa PPI inactive.
`CCOc1ccc(C(=O)Nc2nnc(NC(=S)Nc3ccccc3)s2)cc1` gave p47phox inh inactive, 14-3-3 Bad inh inactive, Bim-Mcl-1 64.0, Mcl1-Bid inh inactive, eIF4E-4G inh inactive and Mcl1 Noxa PPI inactive.
Screening O=C(c1cccs1)N1CCN(CCCc2ccccc2)CC1 returned p47phox inh inactive, 14-3-3 Bad inh 72.3, Bim-Mcl-1 inactive, Mcl1-Bid inh inactive, eIF4E-4G inh inactive and Mcl1 Noxa PPI inactive.
For COc1ccc(Cc2nc(C(=O)NCc3ccccc3OC)cs2)cc1 the results were p47phox inh 31, 14-3-3 Bad inh inactive, Bim-Mcl-1 inactive, Mcl1-Bid inh inactive, eIF4E-4G inh inactive and Mcl1 Noxa PPI inactive.
For COc1ccc(/C=N/NC(=O)c2nn(-c3ccc(Cl)cc3)c(=O)c3c(N)scc23)cc1 the results were p47phox inh inactive, 14-3-3 Bad inh inactive, Bim-Mcl-1 inactive, Mcl1-Bid inh inactive, eIF4E-4G inh inactive and Mcl1 Noxa PPI 57.2.
`CCOC(=O)CNC(=O)c1cc(-c2ccccn2)nc2c(C)c(Cl)ccc12` gave p47phox inh inactive, 14-3-3 Bad inh inactive, Bim-Mcl-1 inactive, Mcl1-Bid inh inactive, eIF4E-4G inh inactive and Mcl1 Noxa PPI inactive.
`Cn1ccc(CC(=O)N2CCC(N3CCC(C(=O)N4CCCC4)CC3)CC2)c1` gave p47phox inh inactive, 14-3-3 Bad inh inactive, Mcl1-Bid inh inactive, eIF4E-4G inh inactive and Mcl1 Noxa PPI inactive.
CC1(OC(=O)C2CCCC2)C(=O)C=C2C=C(c3ccsc3)OC=C2C1=O (stereo not given) was read as p47phox inh inactive, 14-3-3 Bad inh inactive, Mcl1-Bid inh inactive, eIF4E-4G inh inactive and Mcl1 Noxa PPI 51.
Cc1ccc(-n2nc3cc(C)c(N)cc3n2)cc1 was read as p47phox inh inactive, 14-3-3 Bad inh inactive, Bim-Mcl-1 inactive, Mcl1-Bid inh inactive, eIF4E-4G inh inactive and Mcl1 Noxa PPI 90.
CC(=O)N1CCc2cc(N=NC3=C(O)CC(C)(C)CC3=O)ccc21 was read as p47phox inh inactive, 14-3-3 Bad inh inactive, Bim-Mcl-1 inactive, Mcl1-Bid inh inactive, eIF4E-4G inh inactive and Mcl1 Noxa PPI inactive.
Screening Cc1nc(-c2ccc(Cl)cc2)sc1C1(C)CC(c2cccc([N+](=O)[O-])c2)=NO1 (stereo not given) returned p47phox inh inactive, 14-3-3 Bad inh inactive, Mcl1-Bid inh inactive, eIF4E-4G inh inactive and Mcl1 Noxa PPI inactive.
`COC(=O)c1ccc(-c2ccc(C(c3c(C)[nH][nH]c3=O)c3c(C)[nH][nH]c3=O)o2)cc1` gave p47phox inh inactive, 14-3-3 Bad inh inactive, Bim-Mcl-1 inactive, Mcl1-Bid inh inactive, eIF4E-4G inh inactive and Mcl1 Noxa PPI 68.
`CC1CCN(C(=O)Cn2c(=O)n(-c3ccc(F)cc3)c(=O)c3sccc32)CC1` gave p47phox inh inactive, 14-3-3 Bad inh inactive, Bim-Mcl-1 inactive, Mcl1-Bid inh inactive, eIF4E-4G inh inactive and Mcl1 Noxa PPI inactive.
Screening Cc1cccc(Cn2c(C)nc3c(N)c(C)c(C)cc32)c1 returned p47phox inh inactive, 14-3-3 Bad inh inactive, Bim-Mcl-1 inactive, Mcl1-Bid inh 91, eIF4E-4G inh inactive and Mcl1 Noxa PPI inactive.
Nc1nc2c(c(=O)[nH]1)C(c1ccccc1)C1=C(N2)c2ccccc2C1=O (stereo not given) was read as p47phox inh inactive, 14-3-3 Bad inh inactive, Mcl1-Bid inh inactive, eIF4E-4G inh inactive and Mcl1 Noxa PPI inactive.
Screening COc1ccc(C=O)cc1Cn1c(C)cc(C)c(C#N)c1=O returned p47phox inh inactive, 14-3-3 Bad inh inactive, Bim-Mcl-1 inactive, Mcl1-Bid inh inactive, eIF4E-4G inh inactive and Mcl1 Noxa PPI inactive.
COc1ccc(-c2ncccc2O)cc1 was read as p47phox inh inactive, 14-3-3 Bad inh inactive, Bim-Mcl-1 inactive, Mcl1-Bid inh inactive, eIF4E-4G inh inactive and Mcl1 Noxa PPI inactive.
